Results reported in PubChem BioAssay (EPA / NIEHS).
Results filed as inconclusive are left out. Active and inactive are the calls of the source. Rule for the calls: active = hit-call score of the fitted dose curve at least 0.9, where 1 is the maximum; inconclusive = response in the unintended direction; inactive = score below 0.9.

The molecules below were run on alkyl and aryl transferase (GSTA2), GSTA2 (gene 2939) (assay: CLD_GSTA2_24hr: CellzDirect (CLD) Gene Expression Assay for alkyl and aryl transferase (GSTA2) at 24 hours (AID 2283693)).
Description: CLD_24hr is a cell-based, multiplexed-readout assay that uses hepatocyte, a human liver primary cell, with measurements taken at 24 hours after chemical dosing in a 96-well plate.CLD_GSTA2_24hr is one of 16 assay component(s) measured or calculated from the CLD_24hr assay. It is designed to make measurements of mRNA induction, a form of inducible reporter, as detected with chemiluminescence signals by Quantitative Nuclease Protection Assay (qNPA) technology.Data from the assay component CLD_GSTA2_24hr was analyzed at the endpoint, CLD_GSTA2_24hr, in the positive analysis fitting direction relative to DMSO as the negative control and baseline of activity. Using a type of inducible reporter, gain-of-signal activity can be used to understand changes in the reporter gene as they relate to the gene GSTA2. Furthermore, this assay endpoint can be referred to as a primary readout. To generalize the intended target to other relatable targets, this assay endpoint is annotated to the transferase intended target family, where subfamily is alkyl and aryl transferase.
Human hepatocyte cultures were treated daily for two consecutive days with fresh dosing solutions containing appropriate concentrations of the 320 ToxCast chemicals (chemical identities were blinded to CellzDirect and other ToxCast collaborators), vehicle control (0.2% DMSO), and positive control inducers as summarized in Table 1. Due to the large number of treatment groups and chemicals examined, the ToxCast chemicals were divided into two groups (spanning two independent cultures of hepatocytes from separate donor preparations (Hu778: ToxCast plates 1 and 2; Hu776: ToxCast plates 3 and 4). Each preparation of human hepatocyte cultures was treated with respective vehicle control, medium only control, set of six positive controls/reference chemicals for the five hepatic receptor pathways, and a subset of eight of the ToxCast chemicals (indoxacarb, pyrithiobac-sodium, norflurazon, cyhalofop-butyl, methomyl, thiram, acetochlor, and propiconazole). These replicate data, coupled with internal replicates designed within the blinded ToxCast chemical library, provided additional data to evaluate interindividual differences between hepatocyte preparations and their potential impact on chemical profiles.Cell morphology and integrity were evaluated using phase-contrast microscopy as an indicator of hepatocyte cell health (Tyson & Green, 1987). Cultures for each treatment group (i.e., media, vehicle [0.2% DMSO], positive control inducers [multiple concentrations], and the ToxCast chemicals [multiple concentrations]) were observed and cell morphology was assessed relative to vehicle control cultures at each harvest time point (0, 6, 24, or 48 h). […] Images were evaluated at the conclusion of the study to assess changes in cell integrity and account for the effects of chemical exposure on uncharacteristic changes in concentration-dependent gene expression profiles. The results from these determinations of apparent cytotoxicity were annotated (yes/no) alongside the corresponding qNPA data for reference.At the conclusion of each treatment period, hepatocyte cultures (96-well) were washed with 1 volume of HBSS, lysed by addition of 25 ul ArrayPlate lysis buffer (HTG, Tucson, AZ), and 70 ul/well of Denaturation Oil, denatured by incubation at 95C for 10 min, and frozen at approximately -70C until analysis by nuclease protection assay (qNPA) (Roberts et al., 2007). For qNPA analysis, cell lysates were thawed at 50C for approximately 30 min, qNPA probes were added, and samples were incubated at 95C for 10 min to begin the detection process by denaturing the target RNA, dissociating the duplexes and secondary structure hybridization. At the conclusion of the hybridization period, S1 nuclease reagent was added to each sample to digest all nonprotected nucleotides at 50C for 60-90 min. […]

Row | Structure (SMILES) | outcome
1 | CCCN(CCC)C(=O)SCC | inactive
2 | Oc1ccc(C(c2ccc(O)cc2)C(Cl)(Cl)Cl)cc1 | inactive
3 | CCCCCOC(=O)COc1cc(N2C(=O)C3=C(CCCC3)C2=O)c(F)cc1Cl | inactive
4 | COCCO | inactive
5 | CCCCCCC(C)OC(=O)COc1nc(F)c(Cl)c(N)c1Cl (stereo not given) | inactive
6 | COC(=O)c1cccc(C)c1S(=O)(=O)NC(=O)Nc1nc(OCC(F)(F)F)nc(N(C)C)n1 | inactive
7 | Cc1nn(C)c(Oc2ccccc2)c1C=NOCc1ccc(C(=O)OC(C)(C)C)cc1 | inactive
8 | COC(=O)c1c(Cl)nn(C)c1S(=O)(=O)NC(=O)Nc1nc(OC)cc(OC)n1 | inactive
9 | CCC(O)=C1C(=O)CC(C(=O)O)CC1=O (stereo not given) | inactive
10 | CCCOC(=O)c1ccc(C(=O)OCCC)nc1 | inactive
11 | COC(=O)c1ccccc1C(=O)O | inactive
12 | C=CCOC(Cn1ccnc1)c1ccc(Cl)cc1Cl (stereo not given) | inactive
13 | COc1c(Cl)ccc(Cl)c1C(=O)O | inactive
14 | CCCCOCCOCCOCc1cc2c(cc1CCC)OCO2 | inactive
15 | N#CSCSc1nc2ccccc2s1 | inactive
16 | CCCCOC(=O)C(C)Oc1ccc(Oc2ccc(C(F)(F)F)cn2)cc1 (stereo not given) | inactive
17 | CCCCC(CC)CN1C(=O)C2C3C=CC(C3)C2C1=O (stereo not given) | inactive
18 | c1ccc(Nc2ccccc2)cc1 | inactive
19 | CCOC(=O)C(C)Oc1ccc(Oc2cnc3cc(Cl)ccc3n2)cc1 (stereo not given) | inactive
20 | CCOC(=O)C(C)Oc1ccc(Oc2nc3ccc(Cl)cc3o2)cc1 (stereo not given) | inactive
21 | CCC(C)OC(=O)N1CCCCC1CCO (stereo not given) | inactive
22 | CCNc1nc(N)nc(Cl)n1 | inactive
23 | CCCN(CCC)c1c([N+](=O)[O-])cc(C(F)(F)F)c(N)c1[N+](=O)[O-] | inactive
24 | CC(C)(c1ccc(O)cc1)c1ccc(O)cc1 | inactive
25 | COC(=O)c1ccc(CNS(C)(=O)=O)cc1S(=O)(=O)NC(=O)Nc1nc(OC)cc(OC)n1 | inactive
26 | COC(=O)c1ccccc1S(=O)(=O)NC(=O)Nc1nc(OC(F)F)cc(OC(F)F)n1 | inactive
27 | O=C(Nc1ccc([N+](=O)[O-])cc1Cl)c1cc(Cl)ccc1O | inactive
28 | CCCOC(=O)NCCCN(C)C | inactive
29 | COc1nc(C)nc(NC(=O)NS(=O)(=O)c2ccccc2OCCCl)n1 | inactive
30 | CCSC(=O)N(CC(C)C)CC(C)C | inactive
